IL-1B inflam inh: inflammasome signaling inhibition, IL-1 beta readout | THP-1 LPS/ATP IL-1B secretion, AlphaLISA, 16 h; stronger effect = lower value | activity change, % at 57.5 µM | hit rate 4.7% among 360,000 | AID 743279; in the data active means activity change below about -50%; inconclusive means mostly about -30% to -49%
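Secreted IL-1B measured by AlphaLISA bead assay after 16 h compound exposure of THP-1 cells; compounds (final up to 57.5 uM) added 1 h before LPS (250 ng/mL) and ATP (1.25 mM) stimulation; lower signal means less secretion.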
12-LOX inh: ALOX12 (human) lipoxygenase inhibition; Potency, µM (series often up to 108 µM), usual class: inhibitors; hit rate 1.1% among 580,000; purified 12hLO, xylenol orange hydroperoxide absorbance; P18054
Target sequence (P18054 whole entry, looked up): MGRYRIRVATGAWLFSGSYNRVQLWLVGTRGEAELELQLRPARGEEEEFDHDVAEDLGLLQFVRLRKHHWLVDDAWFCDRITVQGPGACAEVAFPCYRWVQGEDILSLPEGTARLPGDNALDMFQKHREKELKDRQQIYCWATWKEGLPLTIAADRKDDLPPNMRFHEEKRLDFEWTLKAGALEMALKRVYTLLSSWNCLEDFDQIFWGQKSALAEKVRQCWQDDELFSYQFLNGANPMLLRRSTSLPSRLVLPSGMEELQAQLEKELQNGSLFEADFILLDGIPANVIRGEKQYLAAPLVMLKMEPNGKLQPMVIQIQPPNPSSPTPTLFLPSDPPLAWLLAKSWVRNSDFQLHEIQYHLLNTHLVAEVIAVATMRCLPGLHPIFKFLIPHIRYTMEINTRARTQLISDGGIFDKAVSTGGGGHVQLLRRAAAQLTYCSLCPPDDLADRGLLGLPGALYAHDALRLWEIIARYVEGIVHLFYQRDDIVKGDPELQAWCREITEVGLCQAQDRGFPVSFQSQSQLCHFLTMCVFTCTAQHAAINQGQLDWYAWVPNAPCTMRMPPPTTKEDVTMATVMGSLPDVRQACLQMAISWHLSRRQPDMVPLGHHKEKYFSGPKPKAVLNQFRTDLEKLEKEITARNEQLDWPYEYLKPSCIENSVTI
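Purified human 12hLO at 150 nM in 25 mM Hepes, 0.01% Triton X-100, pH 7.0, preincubated 15 min at room temperature with compound. Reaction started with 40 uM arachidonic acid, 30 min at room temperature. Hydroperoxide measured by Fe-xylenol orange, 573/405 nm absorbance ratio.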
DT40 TDP1 no CPT: qHTS for Inhibitors of human tyrosyl-DNA phosphodiesterase 1 (TDP1): qHTS in cells in absence of CPT | DT40 Tdp1-/- hTDP1 cells, no CPT, ATP luminescence, 48 h | Potency, µM (top dose mostly 46.2 µM), hits mostly inhibitors | hit rate 15% among 420,000 | AID 686978, 2013; further: nearly all actives have a fitted effect of over 55% in size
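Stably hTDP1-transfected Tdp1-null chicken DT40 cells were treated with library compounds minus camptothecin and grown for at least 48 hr at 37 °C, after which cellular ATP was quantified by luminescence.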
HT1080NT lethal: kills 2HG-producing HT-1080-NT fibrosarcoma cells; HT-1080-NT fibrosarcoma viability, CellTiter-Glo ATP luminescence, 48 h; Potency, µM (highest dose often 46.1 µM), most hits filed as cytotoxic; hit rate 1.6% among 360,000; AID 686970;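 further: NT is the 2HG producing partner of a matched IDH1 knockdown line; nearly all actives have a fitted effect of over 55% in size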
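750 cells/well, RPMI + 5% FBS; 2 h settle, compound pin-transfer, 48 h at 37 degrees C. CellTiter-Glo 10 min RT, luminescence. Normalized to DMSO and media-only wells.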
HT1080 IDH1KD tx: toxicity to HT-1080 IDH1 knockdown cells (counter line); HT-1080 IDH1 knockdown viability, ATP luminescence, 48 h; Potency, µM (top dose mostly 46.1 µM), most hits filed as cytotoxic; hit rate 2% among 360,000; AID 686971
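After a 2 h attachment period, IDH1KD HT-1080 cells took pin-transferred compound for 48 h at 37 °C; ATP-based luminescence after 10 min room-temperature reagent incubation reported viability.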
DT40 TDP1 CPT: growth inhibition of DT40 Tdp1-/-;hTDP1 cells with camptothecin (screen for TDP1 inhibitors); Potency, µM (highest dose often 46.2 µM), most hits filed as inhibitors; chicken DT40 Tdp1-/-;hTDP1 cells + 20 nM CPT, ATP luminescence, 48 h; hit rate 12% among 420,000; further: nearly all actives have a fitted effect of over 55% in size
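Chicken DT40 Tdp1-/- cells complemented with human TDP1, 400 cells/well, exposed to compounds plus 20 nM camptothecin for at least 48 h at 37 C; viability read as ATP content by CellTiter-Glo luminescence.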
Of the large screens only hits and unclear results are named; the others gave an inactive call. The sample as a whole holds a higher share of hits than the screen did. Unless noted, the call rests on the fitted dose curve; in most records, active means well fitted curve in the direction sought with a large enough effect; inconclusive means small, poorly fitted or top-dose-only effect, or another doubt; inactive means no such curve, though single readings can be large; an effect the other way counts as inactive or inconclusive.

CC1CCc2c(sc3ncn4c(SCC(=O)NCc5ccco5)nnc4c23)C1 (stereo not drawn)	DT40 TDP1 no CPT 20.6µM, DT40 TDP1 CPT inconclusive
CCOC(=O)c1cccc(NC(=O)c2cccs2)c1	DT40 TDP1 no CPT 15µM, DT40 TDP1 CPT 23µM
O=c1oc2ccccc2cc1S(=O)(=O)N1CCCCCC1	none (no result: IL-1B inflam inh, DT40 TDP1 no CPT, HT1080NT lethal, HT1080 IDH1KD tx, DT40 TDP1 CPT)
Cc1ccc(CCC(=O)Nc2ccc([N+](=O)[O-])cc2)o1	IL-1B inflam inh -74, 12-LOX inh inconclusive, DT40 TDP1 no CPT inconclusive
COc1cccc(-c2nc(NCc3ccccc3)c3ccccc3n2)c1	12-LOX inh inconclusive, DT40 TDP1 no CPT 16µM, DT40 TDP1 CPT inconclusive (no result: IL-1B inflam inh, HT1080NT lethal, HT1080 IDH1KD tx)
COc1ccc(/C=N/N2CCN(c3ccccc3OC)CC2)cc1OC	none
CC(C)(C)c1cc(N=Cc2ccccc2O)cc(C(C)(C)C)c1O	none (no result: IL-1B inflam inh, DT40 TDP1 no CPT, HT1080NT lethal, HT1080 IDH1KD tx, DT40 TDP1 CPT)
Cc1cc(N/N=C/c2ccccc2)nc(N2CCOCC2)n1	none
CCS(=O)(=O)c1ncc(Cl)c(C(=O)NCc2ccccc2)n1	DT40 TDP1 no CPT 2.31µM, DT40 TDP1 CPT inconclusive (no result: IL-1B inflam inh, HT1080NT lethal, HT1080 IDH1KD tx)
COc1ccc(-n2nc3cc(C)c(N)cc3n2)cc1Cl	12-LOX inh 8.9µM
COc1ccc(OC)c(-c2csc(NC(=O)Cc3ccccc3)n2)c1	DT40 TDP1 no CPT inconclusive, HT1080NT lethal inconclusive, HT1080 IDH1KD tx inconclusive, DT40 TDP1 CPT inconclusive
Cc1cccc(OCC(=O)Nc2ccccc2N2CCN(C)CC2)c1	DT40 TDP1 no CPT inconclusive
Cc1cccc(OCC(=O)Nc2ccccc2N2CCCCC2)c1	12-LOX inh inconclusive, DT40 TDP1 no CPT inconclusive, DT40 TDP1 CPT 12µM
N#C/C(=C\c1ccc(-c2ccc(C(=O)O)cc2)o1)C(=O)Nc1ccc(F)cc1	12-LOX inh inconclusive, DT40 TDP1 no CPT 12µM, DT40 TDP1 CPT inconclusive
Oc1ccc(C[C@H]2CNC(=S)N2CC2CCCN2C[C@H](Cc2ccc(O)cc2)N2C[C@H](Cc3ccccc3)N(CCc3ccccc3)C2=S)cc1 (stereo partly drawn)	DT40 TDP1 no CPT 21µM, DT40 TDP1 CPT inconclusive
CC(NC(=O)c1cccs1)c1ccc2c(c1)NC(=O)CO2 (stereo not drawn)	none (no result: IL-1B inflam inh, DT40 TDP1 no CPT, HT1080NT lethal, HT1080 IDH1KD tx, DT40 TDP1 CPT)
COc1cccc(/C=C(/C(=O)OCC(=O)NC2CCCC(C)C2C)c2ccccc2)c1 (stereo not drawn)	IL-1B inflam inh -65.2, DT40 TDP1 no CPT 20.6µM, HT1080NT lethal inconclusive, HT1080 IDH1KD tx inconclusive, DT40 TDP1 CPT inconclusive
CCN1C(=O)[C@H]2[C@@H](c3ccc(-c4ccc(F)cc4)cc3)N[C@@](C)(C(=O)OC)[C@H]2C1=O	DT40 TDP1 no CPT 21µM, HT1080NT lethal inconclusive, DT40 TDP1 CPT 23µM
CCn1cc(C(=O)OCC(=O)c2cc(C)n(-c3ccc(OC(F)F)cc3)c2C)c(=O)c2ccc(C)nc21	DT40 TDP1 no CPT 13µM, DT40 TDP1 CPT inconclusive
CCOC(=O)C1=CCC(c2ccccc2)N(S(=O)(=O)c2ccccc2C)C1 (stereo not drawn)	DT40 TDP1 no CPT 23µM, DT40 TDP1 CPT inconclusive
COc1cccc(-n2cnnc2SC(C)C(=O)Nc2ccc(N3CCOCC3)cc2)c1 (stereo not drawn)	none (no result: IL-1B inflam inh, DT40 TDP1 no CPT, HT1080NT lethal, HT1080 IDH1KD tx, DT40 TDP1 CPT)
O=C(CC1Sc2ccccc2NC1=O)NNc1ccc(Cl)cc1Cl (stereo not drawn)	IL-1B inflam inh -57.9, DT40 TDP1 no CPT inconclusive, HT1080NT lethal inconclusive, HT1080 IDH1KD tx inconclusive, DT40 TDP1 CPT inconclusive
NC(=O)CNC(=O)C1=C[C@@H](NC(=O)Nc2ccccc2Br)[C@@H](O)[C@H](O)C1	none (no result: IL-1B inflam inh, DT40 TDP1 no CPT, HT1080NT lethal, HT1080 IDH1KD tx, DT40 TDP1 CPT)
O=C(NCc1coc(-c2cccs2)n1)c1ccccc1Br	none (no result: IL-1B inflam inh, DT40 TDP1 no CPT, HT1080NT lethal, HT1080 IDH1KD tx, DT40 TDP1 CPT)
N#Cc1c(Cl)nc2c(c1C#N)CCCC2	12-LOX inh inconclusive, DT40 TDP1 no CPT 18µM
